Test results taken from the supplement of paper PMC9262897, “Low-cost anti-mycobacterial drug discovery using engineered E. coli” (Nature Communications, 2022).
Where a name gives a salt, the structure may show the parent alone. ± gives the standard deviation of the averaged measurements.

Test system: E. coli TESEC Alr+ wild-type control
Experiment: growth (OD600 after 10 h); higher = more growth (less inhibition)
Details: compound 0.1 mM; raw OD600 reference: median of DMSO wells 0.49, cell-free background 0.052
Description: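 TESEC Mtb Alr E. coli (ΔaraC ΔtolC ΔentC Δalr ΔdadX, arabinose-inducible Mtb Alr) or the Alr+ wild-type control strain, grown in defined M9-fructose medium without D-alanine in 96-well plates with Prestwick library compounds at 0.1 mM and 1% DMSO. Low Alr induction is 0.1 µM arabinose and high induction is 10 mM arabinose.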

SMILES	growth
Cc1cc(NC(=O)C2=C(O)c3ccccc3S(=O)(=O)N2C)no1 [Isoxicam]	0.47 ± 0.018
Cc1c(OCC(F)(F)F)ccnc1C[S+]([O-])c1nc2ccccc2[nH]1 (stereo not given) [Lansoprazole]	0.377 ± 0.011
C[C@@H](O)[C@H]1C(=O)N2C(C(=O)O)=C(S[C@@H]3CN[C@H](C(=O)N(C)C)C3)[C@H](C)[C@H]12 [Meropenem]	0.0604 ± 0.0014
Cc1cc(C(C)(C)C)cc(C)c1CC1=NCCN1 [Xylometazoline hydrochloride]	0.4501 ± 0.0037
CC(=O)OCC(=O)[C@@]12OC3(CCCC3)O[C@@H]1C[C@H]1[C@@H]3CCC4=CC(=O)C=C[C@]4(C)[C@@]3(F)[C@@H](O)C[C@@]12C [Amcinonide]	0.462 ± 0.024
CC(C)NCC(O)COc1ccc(COCCOC(C)C)cc1 (stereo not given) [Bisoprolol fumarate]	0.448 ± 0.022
C[C@H](N[C@@H](CCc1ccccc1)C(=O)O)C(=O)N1CCC[C@H]1C(=O)O [Enalaprilat dihydrate]	0.638 ± 0.025
CC(=O)O[C@]1(C(C)=O)CC[C@H]2[C@@H]3C=C(C)C4=CC(=O)CC[C@]4(C)[C@H]3CC[C@@]21C [Megestrol acetate]	0.212 ± 0.22
CC1(C)O[C@@H]2C[C@H]3[C@@H]4CCC5=CC(=O)CC[C@]5(C)[C@@]4(F)[C@@H](O)C[C@]3(C)[C@]2(C(=O)CCl)O1 [Halcinonide]	0.442 ± 0.032
Nc1c2c(nc3ccccc13)CCCC2 [Tacrine hydrochloride]	0.513 ± 0.063
CN(C)CCCN1c2ccccc2Sc2ccccc21 [Promazine hydrochloride]	0.523 ± 0.031
CC1CC(OC(=O)C(O)c2ccccc2)CC(C)(C)N1C (stereo not given) [Eucatropine hydrochloride]	0.444 ± 0.029
c1ccc2c(c1)CCCC2C1=NCCN1 (stereo not given) [Tetrahydrozoline hydrochloride]	0.479 ± 0.063
CCOC(=O)[N-]c1c[n+](N2CCOCC2)no1 [Molsidomine]	0.562 ± 0.037
CN1CCN(C(c2ccccc2)c2ccccc2)CC1 [Cyclizine hydrochloride]	0.602 ± 0.088
Cc1ccc(C(=O)c2cc(O)c(O)c([N+](=O)[O-])c2)cc1 [Tolcapone]	0.065 ± 0.0022
Cc1cccc(C)c1NC(=O)CN1CCN(CCCC(c2ccc(F)cc2)c2ccc(F)cc2)CC1 [Lidoflazine]	0.563 ± 0.013
N[C@@H]1CCCCN(c2c(F)cc3c(=O)c(C(=O)O)cn(C4CC4)c3c2Cl)C1 [Besifloxacin hydrochloride]	0.0537 ± 0.00057
CCOC(=O)[C@H](CCc1ccccc1)N[C@H]1CCc2ccccc2N(CC(=O)O)C1=O [Benazepril HCl]	0.559 ± 0.042
Cc1ccccc1OCC(O)CO (stereo not given) [Mephenesin]	0.494 ± 0.1

SMILES	growth
C[C@]12CC[C@@H]3c4ccc(OS(=O)(=O)O)cc4CC[C@H]3[C@@H]1CCC2=O [Estropipate]	0.534 ± 0.11
O=C1Cc2cc(CCN3CCN(c4nsc5ccccc45)CC3)c(Cl)cc2N1 [Ziprasidone  Hydrochloride]	0.427 ± 0.011
Cc1cc(=O)oc2cc(O)ccc12 [Hymecromone]	0.631 ± 0.01
CC[N+](CC)(CC)CCOc1cccc(OCC[N+](CC)(CC)CC)c1OCC[N+](CC)(CC)CC [Gallamine triethiodide]	0.475 ± 0.062
Cc1ccc(C(=O)c2ccc(CC(=O)O)n2C)cc1 [Tolmetin sodium salt dihydrate]	0.518 ± 0.05
C=CCOC(Cn1ccnc1)c1ccc(Cl)cc1Cl (stereo not given) [Enilconazole]	0.11 ± 0.01
CN(C)CCOC1=Cc2ccccc2Sc2ccc(Cl)cc21 [Zotepine]	0.0664 ± 0.019
CCN(CCCCOC(=O)c1ccc(OC)c(OC)c1)C(C)Cc1ccc(OC)cc1 (stereo not given) [Mebeverine hydrochloride]	0.435 ± 0.016
NC(=O)NC1NC(=O)NC1=O (stereo not given) [Allantoin]	0.438 ± 0.049
N[C@@H](Cc1ccc(O)c(O)c1)C(=O)O [Levodopa]	0.489 ± 0.052
C[C@H]1O[C@@H](O[C@H]2[C@@H](O)C[C@H](O[C@H]3[C@@H](O)C[C@H](O[C@H]4CC[C@@]5(C)[C@H](CC[C@@H]6[C@@H]5C[C@@H](O)[C@]5(C)[C@@H](C7=CC(=O)OC7)CC[C@]65O)C4)O[C@@H]3C)O[C@@H]2C)C[C@H](O)[C@@H]1O [Digoxin]	0.617 ± 0.038
CC1=C(/C=C/C(C)=C/C=C/C(C)=C/C(=O)O)C(C)(C)CCC1 [Retinoic acid]	0.476 ± 0.045
Cc1c(N)c(=O)n(-c2ccccc2)n1C [Ampyrone]	0.457 ± 0.017
Nc1nc2[nH]cc(CCc3ccc(C(=O)N[C@@H](CCC(=O)O)C(=O)O)cc3)c2c(=O)[nH]1 [Pemetrexed disodium]	0.56 ± 0.081
CCN1CCC[C@H]1CNC(=O)c1c(O)c(Cl)cc(Cl)c1OC [Raclopride]	0.391 ± 0.075
Nc1ccn([C@@H]2O[C@H](CO)[C@@H](O)C2(F)F)c(=O)n1 [Gemcitabine]	0.51 ± 0.05
CN1CCN(CC(=O)N2c3ccccc3C(=O)Nc3cccnc32)CC1 [Pirenzepine dihydrochloride]	0.531 ± 0.061
COc1ccccc1Oc1c(NS(=O)(=O)c2ccc(C(C)(C)C)cc2)nc(-c2ncccn2)nc1OCCO [Bosentan]	0.544 ± 0.091
CN(C)CCOC(c1ccccc1)c1ccccc1.Cn1c(=O)c2[nH]c(Cl)nc2n(C)c1=O [Dimenhydrinate]	0.53 ± 0.059
O=C(NCC(O)CO)c1c(I)c(C(=O)NCC(O)CO)c(I)c(N(CCO)C(=O)CO)c1I (stereo not given) [Ioversol]	0.452 ± 0.008
